Measurements as given in PubChem BioAssay AID588819 (The Scripps Research Institute Molecular Screening Center, 2011).
About 320 (0.089%) of roughly 360,000 compounds were called active. Only a selection was taken, and actives are over-represented in it overall. Unmarked numbers belong to inactive results. Cut-off read from the data, not from the text of the source: active = activation above about 19% (passing the limit was not always enough); inactive = the rest.

These compounds were tested against Muscarinic acetylcholine receptor M1 (Homo sapiens) (UniProt P11229) (assay: human M1 muscarinic receptor positive allosteric modulators, primary screen, CHO-K1 cells, Fluo-8 calcium fluorescence, 1536-well (AID 588819)). Conditions: CHO-K1 hM1, Fluo-8 calcium fluorescence, ACh EC20; at 3 µM; hits give high values; 0% = ACh EC20, 100% = maximal ACh.
Chain of Muscarinic acetylcholine receptor M1 (Homo sapiens) (P11229 whole entry, looked up): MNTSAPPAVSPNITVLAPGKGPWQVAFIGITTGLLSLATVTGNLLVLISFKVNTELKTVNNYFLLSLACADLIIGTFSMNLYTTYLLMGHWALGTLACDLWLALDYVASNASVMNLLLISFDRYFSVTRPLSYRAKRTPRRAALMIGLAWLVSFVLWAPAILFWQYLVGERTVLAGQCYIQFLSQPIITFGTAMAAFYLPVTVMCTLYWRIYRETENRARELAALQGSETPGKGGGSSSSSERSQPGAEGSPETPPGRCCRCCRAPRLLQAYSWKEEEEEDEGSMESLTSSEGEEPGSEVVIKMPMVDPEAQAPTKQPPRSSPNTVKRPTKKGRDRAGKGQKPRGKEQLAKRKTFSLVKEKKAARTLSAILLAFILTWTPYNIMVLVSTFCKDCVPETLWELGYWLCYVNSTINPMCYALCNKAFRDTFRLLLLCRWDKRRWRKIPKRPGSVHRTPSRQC

| SMILES | activation |
| --- | --- |
| O=C(N/N=C/C=C/c1ccco1)c1cccs1 | 8.09% |
| C=Cn1c(C(=O)O)ccc1-c1ccc(OC)cc1 | -16.6% |
| COC(=O)c1ccc2nc(-c3ccc(Cl)cc3)c(Cc3cccc(F)c3)n2c1 | -0.44% |
| O=C(CCNc1n[nH]c(=O)[nH]c1=O)N/N=C\c1ccc(Br)cc1 | 17.3% |
| CN(C)c1ccnc2sc3c(=O)n(Cc4ccccc4)cnc3c12 | 23.4% (active) |
| CCC(C)[C@H](NC(=O)N1CCn2c1nc1ccccc12)C(=O)NCc1ccc(OC)cc1 (some centres undefined) | 0.16% |
| O=c1[nH]c2ccc(S(=O)(=O)N3CCCC3)cc2[nH]1 | 2.57% |
| COC(=O)c1ccc2nc(C3CCCCC3)c(Cc3cccc(F)c3)n2c1 | 27% (active) |
| Oc1cccc(C2c3[nH]c4ccccc4c3CCN2Cc2cnn(-c3ccccc3)c2)c1 (centres undefined) | -6.09% |
| CSCCC(NC(=O)c1ccco1)C(=O)Nc1cc(C)ccn1 (centres undefined) | 3.47% |
| Cc1ccnc2nc(C(=O)Nc3nnc(-c4ccccc4)o3)nn12 | 3.22% |
| CSc1nc(C)cc(SC(C(C)=O)C(=O)Nc2ccccc2)n1 (centres undefined) | 23.1% (active) |
| CCCC(=O)N1CCN(c2nnc(-c3ccc(C)cc3)c3ccccc23)CC1 | -14.5% |
| COc1ccc(S(=O)(=O)N2CCN(C(=S)NCC3CCCO3)CC2)cc1OC (centres undefined) | 2.58% |
| CCOC(=O)C(=O)C1C(=O)Nc2ccccc21 (centres undefined) | 1.1% |
| O=C(CN1C(=O)C2C3C=CC(C3)C2C1=O)NCC1COc2ccccc2O1 (centres undefined) | 19.5% (active) |
| CCN(CC)C(=O)CSc1ncnc2c1cnn2-c1ccccc1 | 1.79% |
| Cc1cccc(C)c1NC(=O)C1(N(C(=O)c2ccccn2)c2ccc(O)cc2)CCCCC1 | -1.06% |
| O=C(CCC(=O)N1CCN(S(=O)(=O)c2ccc(Cl)cc2)CC1)NCc1cccc(C(F)(F)F)c1 | -4.55% |
| COc1ccc(S(=O)(=O)N2CCN(C(=O)c3cc(C)oc3C)CC2)cc1 | 10.8% |
| COc1cccc(Cn2cnc3c([N+](=O)[O-])c(C)c(C)cc32)c1 | -0.11% |
| CN(C)CCN(Cc1ccccc1)S(=O)(=O)c1csc(C(N)=O)c1 | 10.5% |
| O=c1c2c(ncn1Cc1ccccc1)nc1n2CCC1 | 7.79% |
| O=C(CCc1ccccc1)Nc1ccnn1C1CCN(Cc2ccc(OCCO)cc2)CC1 | -2.48% |

| SMILES | activation |
| --- | --- |
| Cc1ccc(S(=O)(=O)N2C3C=CC(C3)C2C(=O)O)cc1 (centres undefined) | 1.95% |
| O=C(Cn1nc(Cc2cccnc2)c2ccccc2c1=O)NCC1COc2ccccc2O1 (centres undefined) | 9.27% |
| Cc1c(Cl)cnc(NC(=O)COC(=O)C2CCCC2)c1Cl | 4.9% |
| O=C(C1CCN(C2CCN(Cc3ccc4cc(F)ccc4n3)CC2)CC1)N1CCCC1 | 8.71% |
| COc1ccc(CN2CC[C@H]3C=CC[C@@H](C(=O)N4CCOCC4)[C@H]3C2=O)cc1OC | 1.94% |
| Cc1ccc(CN2CCN(c3ccccc3Cl)CC2)o1 | 5.74% |
| COc1ccccc1C(=O)NCC(=O)OCC(=O)Nc1nnc(-c2ccccc2)o1 | 7.11% |
| COc1ccc(N2CCC(CNC(=S)Nc3c(C)cccc3C)C2)cc1 (centres undefined) | -4.84% |
| Cc1ccc(-n2c(CNc3ccc(F)cc3)nnc2SCC(=O)N2CCOCC2)cc1 | 7.13% |
| COCCn1cnc2c1c(=O)n(CC(=O)NN)c(=O)n2Cc1ccccc1 | 13.3% |
| CC(Sc1nnc2c(n1)C1CCC2(C)C1(C)C)C(=O)Nc1ccccc1 (centres undefined) | 11.8% |
| CCOC(=O)N1CCN(C(=O)C2CC(c3ccc(F)cc3)=NO2)CC1 (centres undefined) | -1.27% |
| CCCC(=O)Nc1nnc(-c2ccccc2)o1 | 28.9% (active) |
| Cc1ccc(S(=O)(=O)N2CCOCC2)cc1NC(=O)CSc1nnc(N)s1 | 3.59% |
| CS(=O)(=O)N(CC(=O)NC1CCCC1)Cc1ccc(F)cc1 | 0.34% |
| Cc1ccc(NC(=O)Cn2cccc2C2=NC(c3ccccc3)CO2)c(C)c1 (centres undefined) | 6.3% |
| CC(Oc1ccc(F)cc1)C(=O)N1CCN(c2ncccn2)CC1 (centres undefined) | 0.98% |
| O=C(c1ccco1)N1CCN(C(=O)C2CC(c3ccc(F)cc3)=NO2)CC1 (centres undefined) | 25.8% (active) |
| COCCNC(=S)N(CCc1c(C)[nH]c2ccc(C)cc12)Cc1cccnc1 | 9.1% |
| O=[N+]([O-])c1c(NCCO)cc(Sc2nc3ccccc3s2)c2nonc12 | 1.97% |
| Cc1cc(C)cc(N(CC(=O)NC2CCCC2)C(=O)CCC(=O)Nc2nccs2)c1 | 1.06% |
| O=C(Cc1ccc(NC(=O)C2CCCN(C(=O)C3CCCCC3)C2)cc1)Nc1cccc(C(=O)N2CCCCC2)c1 (centres undefined) | 3.87% |
| CCN(CC)CCn1c(=S)[nH]c2ncccc2c1=O | 1.96% |
| Cc1n[nH]c(C)c1S(=O)(=O)N1CCCC(C(=O)Nc2ccc(Br)cc2)C1 (centres undefined) | 3.06% |

| SMILES | activation |
| --- | --- |
| CN1CCC(=NNC(=O)c2ccc(N(Cc3ccc(Cl)cc3)S(C)(=O)=O)cc2)CC1 | 4.92% |
| CC(C)c1nnc(NC(=O)C2CCCN2S(=O)(=O)c2ccc(Cl)cc2)s1 (centres undefined) | 10.2% |
| Cc1ccc(CSCC(=O)N(C)CC(=O)Nc2cccc(F)c2)cc1 | 11.3% |
| COCCn1c(SCC(=O)Nc2ccccc2F)nc2c(c1=O)SCC2 | 7.02% |
| Cc1ccc(-c2csc(N3CCN(c4cc5c(cc4Cl)nc(-c4ccncc4)n5CCOCCO)CC3)n2)cc1 | 21.4% |
| COc1cc(C(=O)N(C)Cc2cccc(OC)c2OC)ccc1OCC(=O)Nc1cccc(C(F)(F)F)c1 | -5.88% |
| NC(=O)C1CCN(Cc2nc3c(Br)cc(Br)cc3c(=O)[nH]2)CC1 | 8.06% |
| CCn1c(-c2cccnc2Cl)nc2cc(C)c(C)cc21 | 2.37% |
| CC1CCN(c2ccc([N+](=O)[O-])c(SCCO)c2)CC1 | 2.03% |
| CCOc1ccc(S(=O)(=O)N2CCN(C(=O)c3oc4ccccc4c3C)CC2)cc1 | 24.4% (active) |
| O=C(NCC(O)c1nc2ccccc2[nH]1)c1ccc(Br)cc1 (centres undefined) | -1% |
| O=C(NCc1cccnc1)C12CC3CC(CC(C3)C1)C2 | 22.9% |
| CSc1ccc(S(=O)(=O)NCC(=O)OCC(=O)NC2(C#N)CCCCC2)cc1[N+](=O)[O-] | 3.7% |
| CCOP(=O)(OCC)C(Nc1ccc([N+](=O)[O-])cc1)c1ccc(Cl)cc1 (centres undefined) | -2.85% |
| CC(C)CCn1cnc2c1c(=O)n(CC(=O)NC(N)=O)c(=O)n2Cc1ccccc1 | 30.3% (active) |
| COc1ccc(NC(=O)CN(C)C(=O)CC2CCCCC2)cc1 | 15.3% |
| CCCC1NC(=O)NC(C)=C1C(=O)OCC (centres undefined) | 3.33% |
| COc1ccc(CCNC(=O)CN(C)S(=O)(=O)c2ccc3nc(C)sc3c2)cc1OC | 8.1% |
| COc1ccc(C(=O)NCC2CCCN2S(=O)(=O)c2cccs2)cc1OC (centres undefined) | 6.88% |
| O=C(c1ccc(F)cc1)N1CCCC(c2nc(-c3cccs3)no2)C1 (centres undefined) | 6.3% |
| CCOC(=O)N1CCN(c2c(NCCCN3CCCC(C)C3)c(=O)c2=O)CC1 (centres undefined) | 5.95% |
| COC(=O)c1ccc(C(=O)Nc2cc(Cl)ccc2Cl)cc1NC(=O)c1ccccc1C | 7.99% |
| CCCCN(CC(=O)NC(C)(C)C)C(=O)C(=O)Nc1ccc2c(c1)OCCO2 | 7.88% |
| CSc1ccc(CNCCN2CCOCC2)cc1 | -5.22% |

| SMILES | activation |
| --- | --- |
| O=C(NCc1ccccc1)C1=C[C@@H](c2ccccc2)C[C@@H](OCCCCO)O1 | 19.5% |
| COCCn1c(SCC(=O)N2CCCCCC2)nc2c(c1=O)SCC2 | 26.5% (active) |
| COc1ccc(-n2nc3c(c2NC(=O)c2ccc(N4C(=O)CCC4=O)cc2)CSC3)cc1 | 1.99% |
| CCC1(CC)NC(=O)N(CC(=O)OCC(=O)NC(=O)c2ccccc2)C1=O | 5.54% |
| Oc1cccc(CCc2ccccn2)c1 | 4.71% |
| O=C(c1cncc(Br)c1)N1CCN(c2ccc([N+](=O)[O-])cc2)CC1 | -20% |
| Cc1ccc(-c2noc(C3CCCN(C(=O)c4cccc(Cl)c4)C3)n2)o1 (centres undefined) | 28.6% (active) |
| O=C(Nc1ccccc1C(=O)NCCCn1ccnc1)c1ccc(Cl)cc1Cl | 7.21% |
| Cc1cc(=O)oc(C)c1C(=O)Nc1cnc2ccccc2c1 | 1% |
| CC1CN/C(=C\C(=O)c2ccc(Br)cc2)C(=O)N1 (centres undefined) | 5.69% |
| Cc1ccc2oc(=O)c3cnn(CC(=O)N4CCN(c5ccccn5)CC4)c3c2c1 | -8.22% |
| CSc1ccccc1C(=O)Nc1cccc(C(C)=O)c1 | -2.71% |
| CC(Sc1ncnc2c1cnn2-c1ccccc1)C(=O)Nc1ccc(N2CCOCC2)cc1 (centres undefined) | 25.3% (active) |
| CCCCNC(=O)OC(C)CNC(=O)OC (centres undefined) | 4.6% |
| Cc1ccccc1S(=O)(=O)NC(=O)C1(C)CCN1C(=O)Cc1ccc(Cl)cc1Cl (centres undefined) | 4.98% |
| CC(C)(C)NC(=O)COC(=O)c1cc(Cl)ccc1[N+](=O)[O-] | 4.45% |
| Cc1nn(Cc2ccccc2)c(C)c1C(=O)NCCCN1CCCC1=O | 3.09% |
| CCOc1ccc(-c2cc(C(=O)N/N=C/c3ccc(O)cc3)c3ccccc3n2)cc1 | 9.09% |
| COc1ccc(NC(=O)c2cnc(NS(=O)(=O)c3ccccc3)nc2)cc1 | 29.7% (active) |
| CCc1ccc(NC(=O)CC2C(=O)NCCN2C(=S)Nc2ccccc2)cc1 (centres undefined) | 7.43% |
| COc1cc2c(cc1OC)C(C(=O)NCc1ccco1)C1c3ccccc3CCN1C2=O (centres undefined) | 3.09% |
| CC(=NNC(=O)c1ccncc1)c1ccc(Cl)c(Cl)c1 | -2.62% |
